Among the test systems are PKMYT1; PKN1; PKN2; PLK1; PLK2; PLK3; PLK4; PRKCD; PRKCE; PRKCH; PRKCI; PRKCQ; PRKD1; PRKD2; PRKD3; PRKG1; PRKG2.
Common to all, as to settings: concentration: 1 μM, replicates: in singlicate; n = 1
In a further experiment the test system is T1, PKAC-alpha.
T1 construct: gene PRKACA

In the next experiment the test system is T2, PKAC-beta.
T2 construct: gene PRKACB

For the next experiment, the system named is T3, PRKR.
T3 construct: gene EIF2AK2

SMILES strings stand for the structures.
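Further: KINOMEscan kinase panel screen.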

As to `CCc1ccc(-c2ccc3c(c2)-c2nn(C)cc2S(=O)(=O)N3C)cc1`, the “%Inh” value is listed as 0% in the experiment on PKAC-alpha; 0% with PKAC-beta; 0% in the experiment on PKMYT1; 0% in the experiment with PKN1; 0% with PKN2; 8% in the experiment on PLK1. For the same molecule, the “%Inh” value in the experiment on PLK2 worked out at 0%; in the experiment on PLK3 it was 56%; in the experiment with PLK4 it was 0%; in the experiment with PRKCD it was 14%; in the experiment on PRKCE it was 0%; with PRKCH, 0%. Further, the “%Inh” value with PRKCI is reported as 18%; with PRKCQ, 10%; with PRKD1, 0%; in the experiment on PRKD2 it was 13%; in the experiment with PRKD3, 0%; with PRKG1 it was 0%. The “%Inh” value in the experiment on PRKG2 and in the experiment on PRKR was 0% each time.

In the case of `CCCC(=O)Nc1n[nH]c2ncc(-c3cccc4ccccc34)cc12` [SB-642057], the “%Inh” value amounted to 0% in the experiment on PKAC-alpha; 0% with PKAC-beta; 22% in the experiment on PKMYT1; 19% in the experiment on PKN1; 0% with PKN2; 0% with PLK1. For the same molecule, the “%Inh” value with PLK2 came to 0%; in the experiment on PLK3, 1%; in the experiment with PLK4, 13%; in the experiment on PRKCD, 0%; with PRKCE, 16%; with PRKCH, 16%. In addition, the “%Inh” value was 15% with PRKCI; 0% with PRKCQ; 0% in the experiment with PRKD1; 14% in the experiment on PRKD2; 0% with PRKD3; 7% with PRKG1. Further, the “%Inh” value in the experiment with PRKG2 is given as 0%; in the experiment with PRKR it was 29%.

With `Cc1c(Cn2c(C)nn3c(=O)cc(N4CCO[C@H](C)C4)nc23)cccc1C(F)(F)F` [GSK2373690], the “%Inh” value in the experiment on PKAC-alpha turned out to be 0%; in the experiment on PKAC-beta, 11%; in the experiment with PKMYT1, 11%; in the experiment on PKN1, 0%; in the experiment on PKN2, 0%; in the experiment with PLK1 it was 0%. Besides, the “%Inh” value with PLK2 is listed as 0%; with PLK3, 0%; in the experiment on PLK4, 0%; in the experiment with PRKCD, 0%; with PRKCE it was 0%; with PRKCH it was 35%. Further, the “%Inh” value with PRKCI was found to be 26%; with PRKCQ, 17%; in the experiment on PRKD1, 0%; with PRKD2, 0%; in the experiment on PRKD3, 0%; in the experiment on PRKG1, 15%. Moreover, the “%Inh” value with PRKG2 and in the experiment on PRKR was 0% throughout.

On to `CN1C(=O)C(Nc2cc(Cl)c(O)c(Cl)c2)=C(c2ccc(Cl)cc2)C1=O` [SB-404321], for which the “%Inh” value in the experiment on PKAC-alpha, with PKAC-beta, in the experiment on PKMYT1, in the experiment on PKN1, in the experiment with PKN2 and with PLK1 was 0% each time. Further, the “%Inh” value in the experiment on PLK2, in the experiment with PLK3, with PLK4, in the experiment on PRKCD, in the experiment on PRKCE and in the experiment with PRKCH was 0% in each case. In addition, the “%Inh” value came out at 3% with PRKCI; 0% in the experiment on PRKCQ; 54% in the experiment on PRKD1; 0% in the experiment on PRKD2; 0% in the experiment with PRKD3; 0% in the experiment with PRKG1. Moreover, the “%Inh” value in the experiment on PRKG2 was determined as 0%; in the experiment with PRKR, 4%.

With `Nc1n[nH]c2ncc(-c3ccccc3)cc12` [SB-517081], the “%Inh” value is 0% in the experiment on PKAC-alpha; 0% in the experiment on PKAC-beta; 2% in the experiment with PKMYT1; 0% in the experiment on PKN1; 0% in the experiment on PKN2; 0% in the experiment with PLK1. Further, the “%Inh” value came out at 11% in the experiment with PLK2; 0% with PLK3; 15% in the experiment on PLK4; 0% in the experiment with PRKCD; 16% in the experiment with PRKCE; 72% with PRKCH. Also, the “%Inh” value in the experiment on PRKCI was 21%; in the experiment with PRKCQ, 3%; with PRKD1, 4%; in the experiment with PRKD2, 0%; in the experiment on PRKD3, 0%; in the experiment on PRKG1 it was 0%. Moreover, the “%Inh” value in the experiment on PRKG2 and with PRKR was 0% throughout.

With `CCC(=O)c1c(-c2ccccc2)c2cc(Cl)ccc2c(=O)n1Cc1cc(S(C)(=O)=O)n(CC(N)=O)n1`, the “%Inh” value in the experiment with PKAC-alpha came out at 0%; with PKAC-beta, 0%; in the experiment with PKMYT1 it was 0%; with PKN1, 1%; in the experiment on PKN2, 8%; with PLK1, 0%. For the same molecule, the “%Inh” value with PLK2 turned out to be 0%; with PLK3 it was 0%; with PLK4, 0%; with PRKCD it was 6%; in the experiment with PRKCE, 0%; with PRKCH it was 80%. Besides, the “%Inh” value in the experiment with PRKCI is 12%; in the experiment with PRKCQ it was 0%; in the experiment with PRKD1, 0%; in the experiment with PRKD2 it was 0%; in the experiment with PRKD3, 0%; with PRKG1 it was 0%. In addition, the “%Inh” value with PRKG2 and with PRKR was 0% throughout.

With `Cc1ccc(-c2ccc3c(ccc4sc5c(c43)NC[C@@H](C)N=C5N(C)C)n2)cn1`, the “%Inh” value in the experiment on PKAC-alpha, in the experiment with PKAC-beta, in the experiment on PKMYT1, with PKN1, with PKN2 and with PLK1 was 0% throughout. Moreover, the “%Inh” value in the experiment on PLK2 came out at 0%; with PLK3, 0%; with PLK4, 0%; in the experiment with PRKCD, 0%; in the experiment with PRKCE, 36%; in the experiment with PRKCH, 0%. Further, the “%Inh” value is given as 0% in the experiment on PRKCI; 0% in the experiment on PRKCQ; 10% in the experiment on PRKD1; 0% with PRKD2; 20% with PRKD3; 0% in the experiment with PRKG1. Also, the “%Inh” value in the experiment with PRKG2 and in the experiment with PRKR was 0% each time.

With `COc1ccc(-n2cnc3c(N)ncnc32)cc1` [SKF-97236], the “%Inh” value in the experiment with PKAC-alpha is listed as 0%; in the experiment on PKAC-beta it was 19%; with PKMYT1 it was 17%; with PKN1, 46%; in the experiment with PKN2 it was 0%; in the experiment on PLK1, 18%. In addition, the “%Inh” value is listed as 3% in the experiment with PLK2; 2% in the experiment with PLK3; 1% with PLK4; 9% in the experiment on PRKCD; 0% in the experiment on PRKCE; 23% in the experiment on PRKCH. For the same molecule, the “%Inh” value is 28% in the experiment with PRKCI; 0% in the experiment with PRKCQ; 0% in the experiment with PRKD1; 1% in the experiment on PRKD2; 5% with PRKD3; 14% in the experiment on PRKG1. In addition, the “%Inh” value with PRKG2 was determined as 33%; in the experiment with PRKR, 0%.

As to `Cc1nn2c(=O)cc(N3CCOCC3)nc2n1Cc1cccc(Cl)c1Cl` [GSK2342769], the “%Inh” value in the experiment with PKAC-alpha is given as 7%; in the experiment with PKAC-beta, 7%; in the experiment on PKMYT1, 1%; in the experiment on PKN1, 36%; with PKN2, 0%; in the experiment on PLK1, 5%. Besides, the “%Inh” value with PLK2 stood at 0%; in the experiment on PLK3 it was 0%; in the experiment with PLK4 it was 0%; in the experiment on PRKCD, 0%; in the experiment with PRKCE it was 0%; in the experiment with PRKCH, 21%. In addition, the “%Inh” value in the experiment on PRKCI was 5%; in the experiment on PRKCQ, 19%; in the experiment with PRKD1 it was 20%; in the experiment on PRKD2, 0%; in the experiment with PRKD3 it was 16%; in the experiment on PRKG1, 0%. Moreover, the “%Inh” value in the experiment on PRKG2 and in the experiment with PRKR was 0% throughout.

As for `C[C@@H]1CC[C@H](C(=O)NC2CCCCC2)CN1c1cc(-c2ccc3c(N)n[nH]c3c2)nc(N)n1` [GSK2291363], the “%Inh” value came out at 32% in the experiment with PKAC-alpha; 18% in the experiment with PKAC-beta; 6% in the experiment with PKMYT1; 0% in the experiment with PKN1; 0% with PKN2; 8% in the experiment with PLK1. Moreover, the “%Inh” value with PLK2 is recorded as 0%; in the experiment on PLK3, 0%; in the experiment on PLK4, 0%; in the experiment with PRKCD it was 8%; with PRKCE it was 14%; in the experiment on PRKCH, 34%. For the same molecule, the “%Inh” value with PRKCI came out at 37%; in the experiment with PRKCQ, 34%; in the experiment on PRKD1, 0%; in the experiment on PRKD2, 12%; in the experiment with PRKD3, 26%; in the experiment with PRKG1, 17%. Further, the results for the “%Inh” value with PRKG2 and with PRKR were 0% and 14%, respectively.

The values above are taken from publication PMC5540273 (PLoS ONE, 2017).
